# Compound activity (PubChem)
# The list is not random: actives were taken first. Their share in the collection is about 6.6%.
# PTAP TSG101 blk: qHTS Assay for Iinhibitors of HIV-1 Budding by Blocking the Interaction of PTAP/TSG101; Tumor susceptibility gene 101 protein (Homo sapiens), Q99816; Fluorescence polarization, FITC-PTAP peptide / Tsg101 binding; Potency, µM (titrated, usually from 115 µM), for the others: top-dose activity change, negative = inhibition, most hits filed as inhibitors; 340,000 tested, under 10 active; active = well fitted inhibition curve with a large enough effect in the main read-out, with a control signal flat, not every such curve was filed as active; inconclusive = small, poorly fitted or top-dose-only effect, or effect the other way, or a change in a side signal; inactive = no such curve, though single readings can be large or run the other way; also: % of control where 0% means no effect
# Target sequence (Q99816 whole entry, looked up): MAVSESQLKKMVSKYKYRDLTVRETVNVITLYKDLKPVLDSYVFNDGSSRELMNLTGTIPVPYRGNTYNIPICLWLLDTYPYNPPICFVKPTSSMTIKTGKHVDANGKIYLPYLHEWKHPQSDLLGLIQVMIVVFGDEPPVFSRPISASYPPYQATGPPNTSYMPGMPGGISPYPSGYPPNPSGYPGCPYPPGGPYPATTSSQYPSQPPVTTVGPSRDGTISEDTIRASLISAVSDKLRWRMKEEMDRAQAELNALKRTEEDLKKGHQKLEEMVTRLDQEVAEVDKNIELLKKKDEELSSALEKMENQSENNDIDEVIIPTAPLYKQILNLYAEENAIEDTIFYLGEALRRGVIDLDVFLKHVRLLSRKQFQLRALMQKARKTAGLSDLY
#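 Compounds were pin-transferred onto Tsg101 binding domain (10 uM final) in HEPES pH 7.5 buffer, then FITC-PTAP peptide was added at 50 nM final. After 20 min at RT, polarization reported peptide displacement across a qHTS concentration series.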
# RGS4 inhibitor: Inhibitors of Regulator of G Protein Signaling (RGS) 4: qHTS; Regulator of G-protein signaling 4 (Homo sapiens), P49798; Transcreener GDP fluorescence polarization, RGS4-accelerated GTP hydrolysis; Potency, µM (top dose mostly 114 µM), inactives show top-dose activity change, negative = inhibition, most hits filed as inhibitors; 0.039% of 390,000 active; also: % is scaled to controls: 0 for no effect and ±100 for the full control effect; nearly all actives have a fitted effect of over 75% in size
# Target sequence (P49798 whole entry, looked up): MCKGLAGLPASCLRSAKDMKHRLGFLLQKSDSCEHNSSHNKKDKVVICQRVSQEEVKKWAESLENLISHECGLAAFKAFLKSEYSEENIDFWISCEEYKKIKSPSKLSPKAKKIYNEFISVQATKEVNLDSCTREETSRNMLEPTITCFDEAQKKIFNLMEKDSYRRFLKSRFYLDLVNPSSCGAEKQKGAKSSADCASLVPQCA
#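 MLSMR compounds (23 nl, pin-transferred) preincubated 10 min at room temperature with a 500nM (2x) first reagent, then RGS4 at 900nM (2x) plus Transcreener GDP mix added; fluorescence polarization (620/688 nm) read before and after 90 min at 30 °C.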
# MCF10A rereplic: A quantitative high throughput screen for small molecules that induce DNA re-replication in MCF 10a normal breast cells; 2.9% of 350,000 active; MCF 10A DNA re-replication, Hoechst nuclear intensity, 48 h; Potency, µM (doses to about 46.1 µM), inactives show at the highest dose activity, positive = re-replication, hits mostly activators; also: % of control where 0% means no effect; nearly all actives have a fitted effect of over 50% in size
# KB-V1 MDR tox: qHTS assay for MDR1-selective chemotherapeutics: Primary screen using the drug-selected MDR subline cells KB-V1. 3.4% of 400,000 active. AID 1347076, 2019. KB-V1 MDR cells viability, CellTiter-Glo, 72 h. Potency, µM (series often up to 46.1 µM), most hits filed as cytotoxic; also: % is scaled to controls: 0 for no effect and ±100 for the full control effect; nearly all actives have a fitted effect of over 60% in size
#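 Cytotoxicity toward P-gp-expressing KB-V1 cells was determined as loss of CellTiter-Glo luminescence after 72 h at 37 degrees C. Compounds were tested in quantitative HTS format across a concentration range, with curves fitted to normalized data.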
# KB-3-1 tox: qHTS assay for MDR1-selective chemotherapeutics: Primary screen using the parental adenocarcinoma cell KB-3-1; Potency, µM (series often up to 46.1 µM), actives largely listed as cytotoxic; KB-3-1 viability, CellTiter-Glo ATP luminescence, 72 h; 1.4% of 400,000 active; also: % is scaled to controls: 0 for no effect and ±100 for the full control effect; nearly all actives have a fitted effect of over 60% in size
#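 Using CellTiter-Glo luminescence, growth of non-resistant KB-3-1 adenocarcinoma cells is assessed 72 h after pin-tool compound addition at 37 °C. Normalized responses across the concentration series yield fitted curves.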
# SW480 rereplic: A quantitative high throughput screen for small molecules that induce DNA re-replication in SW480 colon adenocarcinoma cells | SW480 DNA re-replication, Hoechst DNA content imaging, 48 h | Potency, µM (highest dose often 46.1 µM), for the others: at the top dose re-replication activation, hits mostly activators | 1.8% of 340,000 active; also: % of control where 0% means no effect; nearly all actives have a fitted effect of over 55% in size
#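 Readout is total intensity of Hoechst-stained nuclei, excited at 405 nm and collected at 500-530 nm. Compound treatment lasted 48 hr at 37 C in 5% CO2 before staining.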
# * marks the source's active call; other numbers are inactive results; i = inactive; ? = inconclusive; . = no result given; [ ] = another dose, or the depositor's remark. Unless noted, calls follow the shape of the dose curve; as a rule, active = well fitted curve in the direction sought with a large enough effect; inconclusive = small, poorly fitted or top-dose-only effect, or another doubt; inactive = no such curve, though single readings can be large; an effect the other way counts as inactive or inconclusive. Potency is read from the fitted curve at half-maximal effect.
SMILES,PTAP TSG101 blk,RGS4 inhibitor,MCF10A rereplic,KB-V1 MDR tox,KB-3-1 tox,SW480 rereplic
Cc1ccc2nccnc2c1,.,.,.,16µM*,?,.
O=c1[nH]c(CSc2nc3ccccc3[nH]2)nc2c1cnn2-c1ccccc1,-7%,-20%,?,10µM*,i,6%
CCOC(=O)c1sc2nc(N3CCOCC3)c3c(c2c1N)CCCC3,-4%,13%,0%,i,i,1%
COc1cccc(CN(C(=O)c2oc3cc(C)ccc3c2C)C2CCS(=O)(=O)C2)c1 (configuration not stated),.,8%,.,.,.,.
CO/N=C\CC(=O)Nc1ccc(Cl)cc1Cl,-2%,?,16µM*,5.8µM*,?,7.3µM*
Cc1ccc(CNC(=O)c2ccc(CSCc3ccccc3C)o2)cc1,.,1%,.,.,.,.
Cc1cccc2c1-c1sc(C(=O)Nc3ccccc3N3CCN(C)CC3)cc1CO2,-4%,8%,4.1µM*,?,i,?
CC1=CC(C)(C)N(C(=O)CN2C(=O)c3ccccc3C2=O)c2ccccc21,-6%,-19%,30%,?,i,-2%
Cc1ccc(-c2ccc(C3C4C=CCC(C)C4C(=O)N3Cc3ccccc3)c(F)c2)cc1 (configuration not stated),.,0%,.,.,.,.
CCc1cccc(NC(=O)Nc2csc3c2CCCC3)c1,.,-3%,.,i,i,.
O=C(c1ccc(Cn2c(=O)[nH]c3ccccc3c2=O)cc1)N1CCN(c2ccccc2)CC1,-16%,-5%[11.4 µM],-3%,21µM*,?,4%
CSc1cccc(NC(=O)c2ccc3c(c2)c(C)c(C)n3Cc2ccc(F)cc2)c1,.,-15%,.,i,i,.
O=C(O)c1ccc(Nc2nc(-c3cc4ccccc4oc3=O)cs2)cc1O,-5%,?,13µM*,i,i,?
O=C(NNc1ccnc2cc(Cl)ccc12)C1CCCCC1,1%,8%,17%,?,5.8µM*,0%
COc1cc2ccc(=O)oc2cc1O,-6%,-19%,?,i,i,15µM*
Cc1c(-c2ccccc2)oc2c(C(=O)N3CCN(c4ccccc4F)CC3)cccc2c1=O,-4%,4%,0%,4.6µM*,?,-4%
Nc1c(S(=O)(=O)c2cccs2)c2nc3ccccc3nc2n1Cc1ccccc1,-2%,18%,578%[0.0737 µM],i,i,1%
CCN1C(C(=O)c2ccccc2)=C(OC(=O)COc2ccc(C)cc2)c2ccccc2S1(=O)=O,.,28%,.,.,.,.
Cc1nc(NC(=O)CN(C)S(=O)(=O)c2ccc(Br)cc2)sc1C,-3%,23%,-2%,18µM*,i,-5%
CCCCn1c(NCc2cc(Cl)ccc2O)nc2ccccc21,.,2%,.,13µM*,?,.
COc1ccc(-c2sc3ccc(N4CCOCC4)cc3c2C#CCO)cc1,-4%,-17%,12µM*,i,i,?
CCNc1nc(CN2CCOCC2)nc2sc3c(c12)CCC3,-2%,-4%,-9%,i,i,6%
COc1cc(/C=C(\C#N)c2nc(-c3cc4ccccc4oc3=O)cs2)ccc1O,-6%,-34%,0.92µM*,i,i,-4%
COc1ccc(OC)c(NC(=O)CSc2nnc(Cc3cccn3C)n2CCc2ccccc2)c1,.,14%,-4%,7.3µM*,i,14%
O=C1c2ccccc2S(=O)(=O)c2cc(C(=O)N(c3ccccn3)c3ccccn3)ccc21,-2%,8%,-2%,15µM*,i,5%
SMILES,PTAP TSG101 blk,RGS4 inhibitor,MCF10A rereplic,KB-V1 MDR tox,KB-3-1 tox,SW480 rereplic
O=[N+]([O-])c1cc(S(=O)(=O)C(F)(F)F)ccc1Sc1nc2ccccc2s1,-1%,-41%,?,?,3.3µM*,13µM*
Cc1ccc(-c2nnc(NC(=O)c3ccco3)o2)c(C)c1,-6%,18%,?,?,?,?
Cc1ccc(-c2csc(NC(=O)CN3C(=O)CCC3=O)n2)cc1,-5%,18%,-18%,i,i,-1%
O=C(Cc1ccc(N2CCNC2=O)cc1)N1CCCC(Nc2ccc(F)c(F)c2)C1 (configuration not stated),-8%,6%,?,i,7.3µM*,5.8µM*
CCOC(=O)[C@@H]1[C@H]2COc3ccccc3[C@@H]2N2C(=O)N(c3ccc(Br)cc3)C(=O)[C@]12C,1%,21%,-7%,i,i,23µM*
COc1ccc(C(=O)NC(=S)NNC(=O)c2ccccc2C)cc1,-6%,?,1%,?,?,4%
COc1ccc(NC(=O)c2c(NCc3ccc(N(C)C)cc3)sc3c2CCC3)cc1,.,?,.,i,i,.
Cc1[nH]c2ccccc2c1C(=O)CSc1nc2ccccc2c(=O)n1CCCN1CCOCC1,0%,-30%,15µM*,i,i,4%
O=C1N/C(=N\N=C\c2cccs2)SC1Cc1cccc(Cl)c1 (configuration not stated),-1%,-4%,2.9µM*,?,?,?
COc1ccc(NCc2nc3ccccc3n2CCOc2ccccc2)cc1,-2%,-14%,?,2.3µM*,?,2%
C=CCc1cccc(/C=N/NC(=O)CNc2ccccc2OC)c1O,-5%,32%,?,?,?,16µM*
COc1cccc(-c2nnc(NC(=O)c3ccc(S(=O)(=O)N4CCOCC4)cc3)o2)c1,-7%,-14%,18%,?,5.8µM*,?
CCN(CC)C(=O)CSc1nc(-c2cccs2)cc(-c2cccs2)c1C#N,-6%,?,?,18µM*,i,0%
CCOC(=O)c1c(-c2ccccc2)csc1NC(=O)c1cc(-c2cccc(OC)c2)on1,.,?,.,i,i,.
NC(=O)c1sc2nc3c(c(-c4ccco4)c2c1N)CCCC3,-4%,-35%,13%,?,i,29%
Cc1nc2nc(NCc3ccc(Br)cc3)[nH]n2c(=O)c1Cc1ccccc1,.,-13%,.,i,i,.
